Screens: PubChem, several laboratories
Hits are enriched below; roughly 3.4% of the tested compounds scored in any of these assays.
SMARCA2 act – activators of SMARCA2 function. MG213 cells, MMTV-luciferase reporter, dexamethasone, overnight. activation, % at 9.1 µM. 370,000 compounds, 1% hits; in the data active = activation above about 7.8%;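 note: 0% = vehicle wells and 100% = reference activator wells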
AI-2 QS mod – modulators of Vibrio harveyi AI-2 quorum sensing system. Vibrio harveyi JMH597 AI-2 luminescence/OD600 ratio, 9 h; stronger effect = lower value; strain lacks LuxN and CqsS sensors; 0 = neutral-control median. activity change, % at 7.5 µM. 300,000 compounds, 0.4% hits. AID 2094; in the data active = activity change below about -75%, passing the limit was not always enough;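 note: luminescence divided by OD600 gain over 9 h not by final OD600 alone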
HSP90 refold inh – HSP90 refolding inhibition in rabbit reticulocyte lysate; luciferase refolding luminescence, 3 h; inhibition, % at 5.6 µM; 290,000 compounds, 0.91% hits; AID 1789;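 active = inhibition above the screen-wide mean plus 3 SD, computed separately per campaign, cut at about 16% in these data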;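 note: 0% = DMSO wells and 100% = 60 µM geldanamycin wells; inhibitors lower the luminescence because luciferase stays unfolded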
GAA850 FXN act – increases GAA850 frataxin promoter reporter activity; HEK293 lucGAA850 FXN promoter luciferase reporter, 24 h; percent of 10 µM SAHA response; activation, % at 6 µM; AID 540364; 360,000 compounds, 0.56% hits;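 active = activation above the average of all compounds screened plus 3 SD, cutoff fixed separately per campaign, cut at about 7.5% in these data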;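 note: 0% = DMSO wells and 100% = 10 µM SAHA wells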
HSF1 inhib – HSF1 inhibition; NIH3T3-HGL HSE-luciferase, MG132-induced, luminescence 8 h; stronger effect = lower value; 300,000 compounds, 0.77% hits; activity change, negative = inhibition, % at 7.5 µM (by protocol);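 active = more than half of replicate wells show activity change below -50%, luminescence cut by over half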;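 note: luciferase reports HSF-1 transcriptional activity via heat shock element; 0% = median of DMSO wells and -100% = zero luminescence signal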
PG9 binder – small molecules binding HIV-1 gp120 antibody PG9; TR-FRET gp120-PG9 antibody binding; inhibition, % at 6.7 µM; 360,000 compounds, 0.43% hits; in the data active = inhibition above about 8.5%
HSP90 inh confirm – HSP90 inhibition, confirmation assay. shares compounds with HSP90 refold inh. rabbit reticulocyte lysate, luciferase refolding luminescence, 3 h. inhibition, % at 5.9 µM. 2,300 compounds, 64% hits. AID 1846; in the data active = inhibition above about 18%;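 note: 0% = vehicle wells and 100% = reference inhibitor wells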
luciferase ctr – blocks native firefly luciferase in HSP90 counter-screen; 2,300 compounds, 48% hits; shares compounds with HSP90 refold inh; purified native firefly luciferase, luminescence; inhibition, % at 5.9 µM;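 active = inhibition above the mean inhibition of all tested sample wells plus 3 SD, cut at about 10% in these data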;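 note: 0% = DMSO with luciferase and 100% = wells lacking luciferase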
Target sequence (P08659 whole entry, looked up): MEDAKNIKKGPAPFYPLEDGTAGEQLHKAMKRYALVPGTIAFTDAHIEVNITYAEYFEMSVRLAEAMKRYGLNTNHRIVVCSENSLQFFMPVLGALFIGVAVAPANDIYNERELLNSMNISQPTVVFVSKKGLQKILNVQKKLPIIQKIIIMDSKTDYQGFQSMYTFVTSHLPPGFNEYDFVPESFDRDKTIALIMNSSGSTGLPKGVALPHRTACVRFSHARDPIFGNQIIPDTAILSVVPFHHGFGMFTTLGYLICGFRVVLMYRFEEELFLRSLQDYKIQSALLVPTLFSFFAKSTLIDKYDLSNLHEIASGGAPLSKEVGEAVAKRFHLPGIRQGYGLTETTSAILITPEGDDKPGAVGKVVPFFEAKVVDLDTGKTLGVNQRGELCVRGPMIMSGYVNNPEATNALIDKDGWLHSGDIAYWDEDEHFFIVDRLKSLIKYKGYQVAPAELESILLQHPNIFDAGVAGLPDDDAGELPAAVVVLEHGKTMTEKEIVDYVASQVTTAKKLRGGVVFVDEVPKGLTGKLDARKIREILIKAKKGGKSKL
Active calls of the source: *; / = not tested or not shown.

SMILES	SMARCA2 act	AI-2 QS mod	HSP90 refold inh	GAA850 FXN act	HSF1 inhib	PG9 binder	HSP90 inh confirm	luciferase ctr
CCC(C)c1ccc2oc(-c3ccc(NC(=O)Cn4cnc5c(=O)n(C)c(=O)n(C)c54)cc3)nc2c1 (stereo not drawn)	0	3	26*	0	-20	0	27*	18*
CNc1cnc(-c2cccc(C(=O)N3CCOCC3)c2)cn1	-3	/	/	0	/	-1	/	/
CCOc1ccc(N=c2scc(-c3ccccc3)n2CCO)cc1	-3	3	1	1	8	-2	/	/
COc1ccc(N=Nc2ccc3ccccc3c2)c(O)c1	0	-7	30*	2	-41	-2	53*	55*
COCCn1c(C)c(C)c2c(NCCc3ccccc3)ncnc21	-4	8	60*	-8	-73*	-3	63*	63*
COc1ccc(-c2cn3cc(C)ccc3n2)cc1OC	6	18	11	3	71	-2	/	/
[O-][N+](=Cc1c(Cl)cccc1Cl)CC1(O)CCCCC1	-2	/	/	3	/	1	/	/
O=C(CSc1ncccc1-c1nc2ccccc2[nH]1)NCc1ccco1	1	37	1	-3	-8	0	/	/
Cc1ccc(S(=O)(=O)N2[C@@H](CO)CO[C@H]2CC(=O)c2cccs2)cc1	-2	/	/	/	/	-2	/	/
Clc1ccc(-n2ncc3c(N4CCCC4)ncnc32)cc1	-2	18	31*	-6	1	-1	62*	58*
CC(=O)c1sc(NC(=O)C2COc3ccccc3O2)nc1C (stereo not drawn)	2	30	43*	-2	-1	6	70*	66*
CC1(C)SCC(C(=O)O)N1C=O (stereo not drawn)	1	3	3	1	-6	1	/	/
O=C(Nc1ccc2c(c1)OCCO2)c1ccccc1	/	11	24*	2	12	/	27*	17*
C/C(=N\Nc1ccc(Cl)c(C(=O)O)c1)c1cccc([N+](=O)[O-])c1	5	9	18*	2	1	-1	2	-14
O=C(Nc1nccs1)c1sc2ccccc2c1Cl	6	16	23*	2	-2	0	50*	45*
OC(COc1cccc2ccccc12)CN1CCN(c2ccccc2)CC1 (stereo not drawn)	-3	33	12	2	1	-1	7	0
CS(=O)(=O)N1CCC(Oc2cccc(C(=O)NCCCC3CCCC3)c2)CC1	/	63	29*	2	3	/	-7	-11
c1ccc2c(Cn3ccnc3)cccc2c1	-2	12	-3	0	4	0	/	/
CC(C)(C)c1ccc(C(=O)NC(=S)NCC2CCCO2)cc1 (stereo not drawn)	2	-12	4	1	-4	-3	/	/
O=C(Nc1ccc(Cl)cc1)OCC12COCN1COC2	2	/	/	/	/	0	/	/
Cc1cc(O)c(Sc2ncn[nH]2)cc1NS(=O)(=O)c1ccc(Cl)cc1	-2	/	/	-2	/	-2	/	/
CC(C)[C@@H]1CC[C@@H](C)C[C@H]1OC[B-](F)(F)F	1	/	/	/	/	-1	/	/
COc1ccc(N2CCN(C(=O)c3ccc4nc(N5CCCCC5)sc4c3)CC2)cc1	3	3	19*	2	-9	-3	29*	-8
Cc1cc(C)c2nc(N3CCC(C(=O)NCCCN4CC(C)CC(C)C4)CC3)sc2c1 (stereo not drawn)	6	17	31*	4	-31	1	40*	6
COCCNC(=O)c1cc2ncc(Br)cn2n1	0	23	-2	-1	-2	1	/	/
SMILES	SMARCA2 act	AI-2 QS mod	HSP90 refold inh	GAA850 FXN act	HSF1 inhib	PG9 binder	HSP90 inh confirm	luciferase ctr
COc1ccccc1C(=O)NC(=S)N1CCCc2ccccc21	1	17	18*	-3	-61*	0	20*	13*
COC(=O)[C@]12C[C@H](CC(=O)NCc3cccc4ccccc34)C(=O)N(Cc3ccco3)C1=C[C@H](COCc1ccccc1)O[C@@H]2C	-3	/	/	/	/	/	/	/
Cc1cccc(OCc2nnc(SCc3nc4ccccc4c(=O)[nH]3)o2)c1	0	15	5	0	4	-2	/	/
CCc1ccc(-c2cc(C(=O)Nn3cnnc3)c3ccccc3n2)cc1	1	46	30*	-3	-24	-1	56*	30*
CC(C)c1nnc(NC(=O)CCCCCN2C(=O)C3C4C=CC(C4)C3C2=O)s1 (stereo not drawn)	-1	16	-2	-2	8	0	/	/
CCOC(=O)c1c(C)oc2c1c(C=NCC1CCCO1)c(O)c1ccccc12 (stereo not drawn)	-2	16	19*	2	14	3	2	-11
CCC(=O)Nc1ccccc1C(=O)OCC(=O)c1ccccc1	4	-9	52*	1	35	-3	66*	-30
CC(=O)NNC(=O)c1cc2c3ccccc3n(C)c2s1	-4	6	-1	1	4	-1	/	/
Cc1cccc(-c2cc3nc4c(c(N5CCOCC5)n3n2)CCCC4)c1	6	2	40*	6	/	0	59*	58*
COc1ccc(NC(=O)/C(C#N)=C\c2ccc(-c3cccc(C(=O)O)c3C)o2)cc1	0	26	32*	3	-1	-9	28*	6
CCOC(=O)CSc1nc2ccccc2c(=O)n1NC(=O)c1ccccc1	2	0	20*	4	3	2	1	-4
Cc1cccc(OCC(=O)Nc2nccs2)c1C	3	15	27*	0	28	-1	29*	14*
CCN(C(=O)C1CCN(c2ncccn2)CC1)c1ccccc1	3	/	/	/	/	/	/	/
CC1CCN(CCCNS(=O)(=O)c2cc3c(cc2Br)CCN3C(=O)C2CC2)CC1	-1	/	/	/	/	/	/	/
COc1ccc2nc(/C=N/NC(=O)[C@@H]3CCCN3C(=O)OC(C)(C)C)ccc2c1	2	15	41*	4	-4	1	26*	-1
O=C(Cn1cc(C(=O)c2ccco2)c2ccccc21)NC1CC1	0	17	25*	0	0	-1	-9	-11
CCOC(=O)c1cnc2ccccc2c1NCCO	0	7	0	3	-2	1	/	/
OCCC(N1CCOCC1)C(O)(c1ccccc1)c1ccccc1 (stereo not drawn)	1	/	/	/	/	0	/	/
Cc1cccc(NC(=O)CSc2nc3ccc(NC(=O)CSc4nnnn4-c4ccccc4)cc3s2)c1C	-1	/	55*	/	/	0	22*	-9
Cn1c(-c2ccccc2)cnc1SCC(=O)N1CCCCC1	3	26	33*	-3	16	0	64*	56*
O=C1C2CCCN2C(=S)N1c1ccccc1 (stereo not drawn)	-1	3	49*	2	-9	0	-8	-14
